High-throughput results from PubChem BioAssay.
A selection: hits, their analogues and other compounds. The true share with any hit is near 2.6%.
aDG glyco up: increases alpha dystroglycan glycosylation; Pro5-aDG cells, alpha-DG glycosylation AlphaScreen (IIH6); 0% Pro5, 100% B10-LARGE cell signal; activation, % at 10 µM; hit rate 0.22% among 360,000; AID 624168;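 active means activation of at least 8% versus controls, or a plate z-score of at least 8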;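 further: Pro5 are CHO cells carrying HIG-tagged alpha-DG that lacks glycosylation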
LGR2 antag: inhibitors of bursicon-induced Drosophila LGR2 receptor cAMP signaling. hit rate 0.35% among 380,000. inhibition, % at 9.99 µM. HEK293 LGR2, CRE-luciferase, bursicon-stimulated, 4 h;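 active means drop in luminescence signal, shown as inhibition above about 50% in the replicate tests, limit read from the data, passing the limit was not always enough; inconclusive means probably only some replicates passing the limit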;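 further: agonist challenge used bursicon conditioned medium at about half maximal strength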
HSP90 inh: inhibitors of HSP90 luciferase refolding in rabbit reticulocyte lysate | luciferase refolding luminescence, 3 h | inhibition, % at 5.6 µM | hit rate 0.91% among 290,000;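 active means inhibition above the screen-wide mean plus 3 SD, computed separately per campaign, cut at about 16% in these data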;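 further: 0% = DMSO wells and 100% = 60 µM geldanamycin wells; inhibitors lower the luminescence because luciferase stays unfolded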
TROY NFkB inh: inhibitors of TROY-dependent NF-kB signaling | Q293 LMP1-TROYcd NF-kB luciferase reporter, 4 h | inhibition, % at 10 µM | hit rate 0.98% among 360,000;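 active means compounds whose plate-normalised and pattern-corrected inhibition of the luciferase reporter signal at the single screening dose is 50% or more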
TWEAK-Fn14 inh: inhibitors of TWEAK-Fn14 interaction signaling; AID 1159606; inhibition, % at 10 µM; hit rate 2% among 360,000; TWEAK-stimulated Fn14 reporter cells, luciferase luminescence, 8 h; in the data active means inhibition above about 50%
LMP1 NFkB inh: inhibitors of Epstein-Barr LMP1-induced NF-kappaB reporter | LMP1-induced NF-kappaB luciferase reporter cells, luminescence | inhibition, % at 12.5 µM | hit rate 0.69% among 350,000 | AID 504558; in the data active means inhibition above about 41%; inconclusive means no clear call, values can overlap the other calls;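 further: 0% = neutral control wells and 100% = reference inhibitor control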
Numbers without * were called inactive; ? = inconclusive; · = no result given.

SMILES | aDG glyco up | LGR2 antag | HSP90 inh | TROY NFkB inh | TWEAK-Fn14 inh | LMP1 NFkB inh
CC12CCC(O)CC1=CCC1C2CCC2(C)c3[nH]ncc3CC12 (stereo not drawn) | 0 | 6 | · | 51* | 12 | 2
COc1ccc(CNC(=O)CSc2nnc3c(n2)[nH]c2ccccc23)cc1 | 0 | -12 | -3 | 10 | 26 | 2
CC(=O)CSc1nc(N)c(C#N)c(-c2cccs2)c1C#N | 0 | · | -1 | 12 | 52* | 2
COc1cc(OC)cc(C(=O)NNC(=O)c2ccccn2)c1 | 1 | -13 | -3 | -5 | -2 | 25
C[C@@H]1CN([C@H](C)CO)C(=O)c2cc(NS(C)(=O)=O)ccc2O[C@@H](C)CCCCO[C@H]1CN(C)Cc1ccc(C(=O)O)cc1 | · | 11 | · | · | · | ·
C[C@]12c3[nH]c4ccc(Cl)cc4c3CCN1C(=O)[C@@H](CC(=O)NCC13CC4CC(CC(C4)C1)C3)C[C@@H]2C(=O)N1CCCCC1 | 0 | 7 | · | 35 | 61* | 3
CCn1c(C)nc2cc(C(=O)NNC(=O)c3ccc(C)cc3)ccc21 | 0 | -73 | · | 78* | 72* | -30
Cc1cc(Br)cn2c(Cc3ccccc3)c(C3CCCCC3)nc12 | 0 | -7 | · | 25 | 36 | ·
C[C@H]1CN([C@@H](C)CO)C(=O)c2cc(NC(=O)Cc3ccccc3)ccc2O[C@@H]1CN(C)Cc1ccccc1 | · | -14 | · | · | · | ·
O=C(OCc1ccc(Br)cc1)c1ccncc1 | 1 | 7 | 1 | -4 | 7 | 2
COc1ccc(OCC(=O)Nn2c(-c3ccc(C)cc3)nc3ccccc3c2=O)cc1 | 0 | 23 | -3 | 72* | 72* | 9
CCS(=O)(=O)N1CCCCN2[C@H](CO)[C@H](c3ccc(C#Cc4ccccc4OC)cc3)[C@@H]2C1 | · | 0 | · | · | · | ·
O=C(c1ccc(S(=O)(=O)c2cccc(Cl)c2)c([N+](=O)[O-])c1)N1CCN(c2ccccn2)CC1 | 6 | 59* | -1 | 58* | 90* | 20
O=C(CN1C(=O)c2ccccc2S1(=O)=O)c1ccc(F)cc1 | 0 | 74* | 2 | 73* | 91* | 69*
Cc1cc2nc(-c3ccc(NC(=O)C(C)C)cc3)oc2cc1C | 2 | 5 | 0 | 11 | 15 | -70
O=C(C1CC(=O)N(c2ccc3c(c2)OCCO3)C1)N1CCN(S(=O)(=O)c2ccc(F)cc2)CC1 (stereo not drawn) | 0 | -12 | · | 0 | 3 | 53*
COc1ccc(NC(=O)N(C)C[C@@H]2Oc3cc(C#CCN(C)C)ccc3S(=O)(=O)N([C@@H](C)CO)C[C@@H]2C)cc1 | · | 1 | · | · | · | ·
COc1cc(C(=O)Nc2ccc3c(c2)OCO3)ccc1-n1cnnn1 | 0 | · | 2 | -3 | 5 | 8
CC(=O)NC[C@@H]1[C@@H](c2ccc(-c3cccc(F)c3)cc2)[C@@H](CO)N1C(C)=O | · | -6 | · | · | · | ·
O=C(c1ccccc1F)N1CC2(C1)[C@H](c1ccccc1)[C@@H](CO)N2CC1CCOCC1 | · | 11 | · | · | · | ·
CCCC(C)C(=O)Nc1ccc2c(c1)OCCO2 (stereo not drawn) | 0 | · | 1 | 37 | 53* | 9
COc1ccc(/C=N/Nc2nc3ccccc3[nH]2)cc1OC | 0 | -41 | 5 | -64 | -10 | -5
C[C@@H]1CN([C@@H](C)CO)C(=O)c2cccc(NC(=O)NC3CCCCC3)c2O[C@@H]1CN(C)C | · | 12 | · | · | · | ·
COc1cccc(CN(C)C(=O)CNC(=O)c2cccs2)c1OC | 0 | -1 | · | -58 | -3 | 2
Cc1cccc(N=C2NN=C(c3c(C)[nH]c4ccccc34)CS2)c1 | 1 | -1 | -2 | 17 | 15 | -52
SMILES | aDG glyco up | LGR2 antag | HSP90 inh | TROY NFkB inh | TWEAK-Fn14 inh | LMP1 NFkB inh
Cc1[nH]n(-c2ccccc2)c(=O)c1C=Nc1cnc2ccccc2c1 | 0 | · | 2 | -23 | -10 | -9
Cn1c(N)c(C(C[N+](=O)[O-])c2ccccc2Cl)c(=O)n(C)c1=O (stereo not drawn) | 0 | · | · | 12 | 99* | 8
COc1ccc(S(=O)(=O)Oc2ccc3ccccc3c2)cc1 | 0 | -36 | 2 | -33 | -18 | -19
COc1ccc2c3c([nH]c2c1)[C@@H](CO)N(C(C)=O)CC31CN(C(=O)Nc2ccccc2F)C1 | · | -17 | · | · | · | ·
CCS(=O)(=O)c1ncc(Cl)c(C(=O)Nc2ccc(S(=O)(=O)N3CCC(C)CC3)cc2)n1 | 0 | 21 | 3 | 85* | 95* | 8
O=C(N/N=C/c1cc2c3c(c1O)CCCN3CCC2)c1ccccc1O | 1 | 7 | 4 | -23 | -14 | 65*
Cc1nc(NC(=O)c2ccco2)sc1-c1csc(Nc2ccc(Cl)cc2Cl)n1 | 1 | -23 | 9 | -39 | 2 | -14
O=C(Nc1cccc(-c2cnc3ccccc3n2)c1)c1ccco1 | 0 | · | 0 | · | 48 | 2
CN(C)CCCN=Cc1c(-c2ccccc2)[nH]n(-c2nc3ccccc3s2)c1=O | 0 | · | 2 | 10 | 62* | -14
CCOc1cc(CNCCc2ccc(S(N)(=O)=O)cc2)ccc1OCc1ccccc1 | 5.7* | · | 1 | 6 | 11 | -2
O=C(Nc1ccc(CN2CCOCC2)cc1)c1ccc(-c2cccc(Cl)c2)o1 | 0 | · | -2 | 45 | 57* | 13
CCCN(C)C[C@@H]1Oc2cc(C#CC(C)(C)O)ccc2S(=O)(=O)N([C@@H](C)CO)C[C@@H]1C | · | 17 | · | · | · | ·
N#Cc1c2ccc([N+](=O)[O-])cc2[n+]([O-])n1-c1ccccc1 | 0 | 12 | · | -4 | 17 | 50*
O=C(c1c[nH]c2ccccc12)C(Cl)c1ccccc1 (stereo not drawn) | 0 | 21 | 1 | 13 | 79* | -15
Cn1cccc1C(=O)NCCc1ccc(Cl)cc1 | 0 | -49 | -1 | -25 | -15 | 1
CC1(C)N=C(N)N=C(N)N1c1ccccc1 | 0 | · | -1 | 15 | -3 | 0
Cc1nn(-c2ccccc2)c(C)c1/C=N/NC(=O)c1cc(-c2ccc(Br)s2)[nH]n1 | 0 | · | -4 | 13 | 69* | 15
CCCc1cc(=O)[nH]c(SCC)n1 | 0 | · | 4 | 3 | 9 | -3
O=C(CSc1c(Cl)cccc1Cl)N1CCC(c2nc3ccccc3s2)CC1 | 0 | · | -1 | 51* | 19 | 5
C[C@H](CO)N1C[C@H](C)[C@H](CN(C)C(=O)Nc2cccc3ccccc23)Oc2ccc(NS(=O)(=O)c3cccs3)cc2CC1=O | · | 5 | · | · | · | ·
CN1c2ccc(-c3cccc(C#N)c3)cc2[C@@H]2[C@@H](CCN2C(=O)C2CCCCC2)[C@@H]1CO | · | -4 | · | · | · | ·
O=C(Nc1ccc(Cl)cc1)Nc1nnc(CSc2ccc(Cl)cc2)s1 | -1 | 0 | 3 | -1 | 64* | 11
